Test results as given in the supplement of paper PMC6555819.

Each sequence was assayed on VDR:RXRa (NR concentration 270 nM, RXRa partner concentration 90 nM) (assay: PBM binding z-score (relative to random genomic background probes); higher = stronger binding; sequences stand for … in GC…GCGATTGACAGCGTAGAATGAAGG).
Protocol: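 Protein-binding microarray (Agilent 4x180K custom design, double-stranded 60-nt probes: 5' GC cap, 34-nt variable region, 24-nt constant primer region; full probe sequence given). Purified or IVT nuclear receptor:RXRα heterodimers (3:1 NR:RXRα, mostly 270:90 nM) or homodimers were incubated for 1 h in PBS with 2% milk and no ligand, then detected with Alexa488 antibodies. Fluorescence from o1-orientation probes (~5 replicates averaged) was converted to z-scores against 500 random hg19 background probes. Variable regions are seed direct-repeat (DR0–DR5) sites, all their single-nucleotide variants and half-site ablations.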

Sequence	PBM binding z-score
TTACCAAGGTGTAGGTCGTTGATCCCTCTGTAGA	0.256
GCTATTAGTTGAAAGGGTAACCGAATGATTCTCG	0.289
GCTGATAGGTCAGGTTGGTCAGCTAACGGGTACG	1.58
TGAATGAGGTGATAAGATCAGGGAACGTTGCAAA	-0.169
CGTCCAAGGTCAAGGTCCGTGAAAGAGACTCGAA	4.04
TGACCAAGGTGAGCTGAGGTCGTTGATCCAACTC	3.9
TCTAGTAGATCAATAGAGGTTAAGAAAGTGCGCT	1.84
CCTGCTAGGTCGTGGTCAGCTAATCTACAGTATG	-0.0552
GCGACTGGTGCATCAGCAGGTTACCATAACTTAA	-0.435
AGAACGAGGGCAATGAGTGGATAGCACGGGTGGC	1.49
GATATAGGGTCAAGGCCAGAGTACGCGTATTGAT	4.5
CCTACTGGGCCATTCAGAGGTCATTGACCATATG	3.83
ATCTCTAGGTCAAGATAGTTCAGTGAATGCAAAT	4.44
ACTAGCAGGCCAGGTTTGGGTCACTCAAACAAAG	0.437
CCTTACGGGTCAAGGTTTTAGCACGGGTGGTACG	2.82
CGTCCAAGATCAATGCTAGGTCAGTGAAAGCATT	0.425
AGAACGACGGCACGCTGAGTTGATAGCAGAGTAG	-0.301
TATACAGGGTCAAAGGCTAGAGTACGAATGTCGA	4.8
CCTACTTGGTCAGGAGGTCACACACCGGATATGA	3.89
ATATGTAGGTTATCGGGTCTTTCAGTTTGCGCAT	3.12

Sequence	PBM binding z-score
ATCTCTATGTAACAAGTTCAGTGAAAGAGAGGAC	1.26
GCATATAGGTAATACAAGGTGAAAGTTCGATTGT	1.17
TCTTGTAGATCAGCAGGTAAAGAAAGCTGGCCAA	-0.142
TCATATAGGTAAACGGTGAAAGTCGGTGTGGTAA	0.79
AGAACGAGGGCACGCTGAGTTGATGGCAGAGTAG	1.86
ATCTCTAGGTAAAGTTCACTGAAAGATCGATAGA	2.89
GCTTACGGATCAAAGGTTATAGCATGAATAGAAT	1.52
TCAGACATGTGAAGGTAACTCAGGTACGCAGTCG	0.627
AGAATGAGGTTATTAAGATCAGGGTATTGCGGTC	2.43
CCTACTGCGCCAAGGTCATTGATCAGTCAAAGCA	3.65
CGTCAAAGTTCAAGGTAGCGTAACAGAAAGCAGC	3.68
CAAACTAGGTCAAGATGTCAAAGTCCGCTTCCCG	2.2
ATCTCTAGGTAAAGATAGTTCACTGAATGCAAAT	1.37
GCTCGGAGGACAAGGTCAGAGCATTGTCCGTAGA	1.5
CGTCCAAGCTCAAAGGTCAGTGAAGAGATGACGG	2.31
TCGCGTAGGTTAGGGGCATTCAGAATGGCGTCGA	0.397
CCTAGTAGGTCAGGAGGTCACACACCGGATATGA	4.92
AGAATGAGGTTATTAAGATCAGGGCATTGCGGTC	3.01
AGAATGATGTTAAGATCAGGGAAACAGAATACAT	-0.114
CTCGCAAGGTCGTGCTCAGGTGAGTATACCAAAC	2.24
